# Source: PubChem BioAssay (Tox21)
# “And” between values parts separate entries of the source, which are not always exact repeats. Equal values may be shown once. Records with an inconclusive call do not appear. Where a call stands in place of a potency, no number is given. A structure can be active in one record and inactive in another. The source made the active and inactive calls. Unless noted, calls come from the whole dose curve; as a rule, active = well fitted curve in the direction sought with a large enough effect in the repeat runs; inconclusive = weak or mixed curves; inactive = no such curve, though single readings can be large; an effect the other way counts as inactive or inconclusive.
# Legend:
# [1] = A CellTox Green Cytotoxicity Assay to monitor cytotoxicity in HepG2 cells - 0 hour (AID 1224882); note: nearly all actives have a fitted effect of over 35% in size
# Method in brief: (§1)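 Measurements at 0, 8, 16, 24, 32 and 40 h of treatment captured CellTox Green fluorescence in HepG2 cells that had been co-plated with reagent and preincubated 5 h at 37 C/5% CO2.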
# [2] = qHTS RealTime-Glo MT Cell Viability Assay in HepG2 cells - 16 hour (AID 1224885); note: nearly all actives have a fitted effect of over 50% in size; note: potency is the fitted concentration of half-maximal effect
# Method in brief: (§2)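 Real-time, nonlytic viability: 600 HepG2 cells/well mixed with NanoLuc enzyme plus prosubstrate; 5 h settle, compound (DMSO) added by pintool; luminescence monitored over 40 h at 37 C.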
# [3] = qHTS RealTime-Glo MT Cell Viability Assay in HEK293 cells - 24 hour (AID 1224886); note: nearly all actives have a fitted effect of over 50% in size; note: potency is the fitted concentration of half-maximal effect
# Method in brief: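 Cells + reagent dispensed (600 cells/well, HEK293) → 5 h at 37 C/5% CO2 → 23 nL compound in DMSO pinned → 40 h at 37 C → luminescence read at 0, 8, 16, 24, 32, 40 h.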
# [4] = qHTS RealTime-Glo MT Cell Viability Assay in HEK293 cells - 8 hour (AID 1224887); note: nearly all actives have a fitted effect of over 50% in size; note: potency is the fitted concentration of half-maximal effect
# Method in brief: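 HEK293 + NanoLuc + prosubstrate, 600 cells/well; 5 h, 37 C/5% CO2; compound 23 nL in DMSO by pintool; 37 C; luminescence read at 0, 8, 16, 24, 32 and 40 h time points.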
# [5] = A CellTox Green Cytotoxicity Assay to monitor cytotoxicity in HEK293 cells - 16 hour (AID 1224888); note: nearly all actives have a fitted effect of over 35% in size; note: potency is the fitted concentration of half-maximal effect
# Method in brief: (§3)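 Tox21 screen in HEK293: membrane-impermeant cyanine dye fluoresces on binding dead-cell DNA; compound pinned 5 h post-seeding, plates held at 37 C, signal read repeatedly through 40 h.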
# [6] = qHTS RealTime-Glo MT Cell Viability Assay in HepG2 cells - 0 hour (AID 1224889); note: nearly all actives have a fitted effect of over 50% in size
# Method in brief: as §2
# [7] = A CellTox Green Cytotoxicity Assay to monitor cytotoxicity in HepG2 cells - 8 hour (AID 1224890); note: nearly all actives have a fitted effect of over 45% in size; note: potency is the fitted concentration of half-maximal effect
# Method in brief: as §1
# [8] = qHTS assay to identify small molecule antagonists of the estrogen receptor alpha (ER-alpha) signaling pathway using the BG1 cell line in the presence of 0.1 nM 17-beta-estradiol - cell viability counter screen (AID 1259241); note: nearly all actives have a fitted effect of over 40% in size; note: potency is the fitted concentration of half-maximal effect
# Method in brief: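 Cytotoxicity counter-screen: live-cell protease activity measured by fluorescence (30 min reagent step) in the same wells. Cells were VM7Luc4E2 with endogenous ER-alpha and ERE-driven luciferase, treated 22 hr at 37C alongside 0.1 nM 17beta-estradiol final.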
# [9] = qHTS assay to identify small molecule antagonists of the androgen receptor (AR) signaling pathway using the MDA cell line in the presence of 0.5 nM R1881 - cell viability counter screen (AID 1259242); note: nearly all actives have a fitted effect of over 45% in size; note: potency is the fitted concentration of half-maximal effect
# Method in brief: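 Concentration-response screen of compounds for toxicity in MDA-kb2 reporter cells: 16 hr at 37C with 0.5 nM R1881, endpoint live-cell protease fluorescence measured in the reporter wells.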
# [10] = molecular target: Estrogen receptor (Homo sapiens) (UniProt P03372); test: qHTS assay to identify small molecule antagonists of the estrogen receptor alpha (ER-alpha) signaling pathway using the BG1 cell line in the presence of 0.1 nM 17-beta-estradiol (AID 1259244); note: nearly all actives have a fitted effect of over 50% in size; note: potency is the fitted concentration of half-maximal effect
# Method in brief: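 Compounds were tested against 0.1 nM (final) 17beta-estradiol in VM7Luc4E2 cells, which express full-length ER-alpha and an ERE-luciferase reporter; luminescence was recorded following 22 h exposure.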
# [11] = qHTS assay to identify small molecule HDAC inhibitors (AID 1259364); note: potency is the fitted concentration of half-maximal effect;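 note: wild-type HCT-116 cells with endogenous class I/II HDAC activity; nearly all actives have a fitted effect of over 45% in size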
# Method in brief: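 Screening used wild-type human colon HCT-116 cells incubated overnight, dosed with compounds for 2 hours, and assayed with a homogeneous luminogenic HDAC I/II reagent for 30 minutes at room temperature.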
# [12] = qHTS assay to identify small molecule HDAC inhibitors - cell viability counter screen (AID 1259365); note: nearly all actives have a fitted effect of over 50% in size; note: potency is the fitted concentration of half-maximal effect
# Method in brief: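 CellTiter-Glo luminescence (30 min, room temperature) reported viability after a 2 h compound exposure at 37 C. Cells: wild-type HCT-116, 1,500 per well, seeded the night before.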
# [13] = qHTS assay to identify small molecule agonists of the sonic hedgehog signaling (Shh) pathway - cell viability counter screen (AID 1259366); note: nearly all actives have a fitted effect of over 50% in size; note: potency is the fitted concentration of half-maximal effect
# Method in brief: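 Cytotoxicity counter screen: CellTiter-Fluor reagent added after 23 h compound exposure, then 1 h at 37C and fluorescence read. Cells were 3T3 Gli1-Luc, seeded 2,000 per well and dosed 4 h post-plating.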
# [14] = qHTS assay to identify small molecule antagonists of the sonic hedgehog signaling (Shh) pathway - cell viability counter screen (AID 1259367); note: nearly all actives have a fitted effect of over 55% in size; note: potency is the fitted concentration of half-maximal effect
# Method in brief: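 Cytotoxicity was assessed in parallel with Shh reporter activity by measuring live-cell protease fluorescence (CellTiter-Fluor) in NIH/3T3 cells stably carrying Gli1-Luc, treated with compound under conditioned medium stimulation for 23 hr plus 1 hr reagent incubation.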
# [15] = qHTS assay to identify small molecule agonists of the sonic hedgehog signaling (Shh) pathway (AID 1259368; calls by dose curve;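 note: NIH/3T3-derived 3T3Gli1-Luc cells carrying a stable Gli1-driven firefly luciferase reporter; series mostly up to about 92 µM; nearly all actives have a fitted effect of over 15% in size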)
# Method in brief: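 Hedgehog pathway agonism scored by increased firefly luciferase luminescence in 3T3Gli1-Luc cells treated 24 hr at 37 C; detection used a 30 min room-temperature reagent incubation.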
# [16] = qHTS assay to identify small molecule antagonists of the sonic hedgehog signaling (Shh) pathway (AID 1259369; calls by dose curve; note: nearly all actives have a fitted effect of over 45% in size; note: potency is the fitted concentration of half-maximal effect)
# Method in brief: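 NIH/3T3 stable Gli1-Luc clone, 2,000 cells/well, 4hr settle; cpd + conditioned medium 24hr; Luc reagent 30min RT; luminescence.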
# [17] = A CellTox Green Cytotoxicity Assay to monitor cytotoxicity in HEK293 cells - 8 hour (AID 1224884); note: nearly all actives have a fitted effect of over 35% in size; note: potency is the fitted concentration of half-maximal effect
# Method in brief: as §3
# [18] = qHTS assay to identify small molecule phospholipidosis (PLD) inducers (AID 1259344; active = well fitted curve in the direction sought with a large enough effect; an effect the other way counts as inactive or inconclusive)
# Method in brief: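 Cells (HepG2, 900 per well) attach for 4 h, receive LipidTOX Red and compound together, incubate 24 h at 37 C, are fixed 30 min with paraformaldehyde/Hoechst, then imaged at one site per well.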
# [19] = molecular target: Androgen receptor (Homo sapiens) (UniProt P10275); test: qHTS assay to identify small molecule antagonists of the androgen receptor (AR) signaling pathway using the MDA cell line in the presence of 0.5 nM R1881 (AID 1259243); note: nearly all actives have a fitted effect of over 50% in size; note: potency is the fitted concentration of half-maximal effect
# Method in brief: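 With R1881 held at 0.5 nM (final), compound effects on MMTV-luciferase expression in MDA-kb2 cells were scored by luminescence after a 16 hr, 37C incubation.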
# [20] = A CellTox Green Cytotoxicity Assay to monitor cytotoxicity in HepG2 cells - 32 hour (AID 1224883); note: nearly all actives have a fitted effect of over 50% in size; note: potency is the fitted concentration of half-maximal effect
# Method in brief: as §1
# Sequence of Estrogen receptor (Homo sapiens) (P03372 whole entry, looked up): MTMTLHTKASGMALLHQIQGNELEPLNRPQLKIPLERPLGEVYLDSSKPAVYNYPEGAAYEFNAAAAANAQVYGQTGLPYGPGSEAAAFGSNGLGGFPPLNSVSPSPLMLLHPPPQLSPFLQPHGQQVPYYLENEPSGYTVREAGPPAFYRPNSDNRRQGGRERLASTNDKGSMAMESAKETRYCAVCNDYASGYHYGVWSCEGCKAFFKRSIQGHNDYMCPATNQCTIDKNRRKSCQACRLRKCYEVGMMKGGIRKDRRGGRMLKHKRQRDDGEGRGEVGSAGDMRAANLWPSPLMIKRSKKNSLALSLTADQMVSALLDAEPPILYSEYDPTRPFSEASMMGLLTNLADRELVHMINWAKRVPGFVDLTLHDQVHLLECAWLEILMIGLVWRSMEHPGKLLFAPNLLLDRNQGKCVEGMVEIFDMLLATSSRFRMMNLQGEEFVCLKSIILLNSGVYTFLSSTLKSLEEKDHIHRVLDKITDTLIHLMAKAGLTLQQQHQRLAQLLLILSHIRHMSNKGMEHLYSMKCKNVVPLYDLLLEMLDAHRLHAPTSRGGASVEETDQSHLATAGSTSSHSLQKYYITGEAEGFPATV
# Sequence of Androgen receptor (Homo sapiens) (P10275 whole entry, looked up): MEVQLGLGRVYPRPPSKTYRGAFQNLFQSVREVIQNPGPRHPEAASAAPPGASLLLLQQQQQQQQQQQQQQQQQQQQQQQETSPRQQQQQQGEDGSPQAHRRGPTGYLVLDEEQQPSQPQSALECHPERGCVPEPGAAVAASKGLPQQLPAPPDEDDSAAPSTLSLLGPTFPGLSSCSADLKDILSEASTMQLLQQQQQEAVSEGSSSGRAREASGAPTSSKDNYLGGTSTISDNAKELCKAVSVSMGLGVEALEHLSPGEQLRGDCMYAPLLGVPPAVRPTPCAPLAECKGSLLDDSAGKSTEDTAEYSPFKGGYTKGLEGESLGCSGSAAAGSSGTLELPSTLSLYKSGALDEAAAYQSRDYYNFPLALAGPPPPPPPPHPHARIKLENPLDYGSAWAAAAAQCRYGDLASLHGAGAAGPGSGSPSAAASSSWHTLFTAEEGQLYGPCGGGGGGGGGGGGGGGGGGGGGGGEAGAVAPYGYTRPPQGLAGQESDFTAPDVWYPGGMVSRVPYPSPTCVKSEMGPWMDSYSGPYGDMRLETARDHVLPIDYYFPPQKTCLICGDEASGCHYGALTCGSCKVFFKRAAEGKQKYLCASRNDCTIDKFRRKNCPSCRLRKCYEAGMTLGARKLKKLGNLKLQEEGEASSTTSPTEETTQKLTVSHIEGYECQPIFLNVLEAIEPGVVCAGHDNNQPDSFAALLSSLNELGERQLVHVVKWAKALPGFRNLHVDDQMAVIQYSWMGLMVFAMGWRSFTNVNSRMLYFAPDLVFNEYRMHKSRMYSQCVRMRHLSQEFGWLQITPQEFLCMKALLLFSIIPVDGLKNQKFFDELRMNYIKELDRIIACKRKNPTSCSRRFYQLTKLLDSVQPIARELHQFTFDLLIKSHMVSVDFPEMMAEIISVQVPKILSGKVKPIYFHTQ
SMILES,Potency [1],Potency [2],Potency [3],Potency [4],Potency [5],Potency [6],Potency [7],Potency [8],Potency [9],Potency [10],Potency [11],Potency [12],Potency [13],Potency [14],Potency [15],Potency [16],Potency [17],Potency [18],Potency [19],Potency [20]
CCc1cc(Cc2cc(CC)c(N)c(CC)c2)cc(CC)c1N,inactive,inactive,27.5 µM (active),27.5 µM (active),inactive,inactive,inactive,inactive,inactive,54.5 µM (active),inactive,inactive,inactive,inactive,inactive,30.6 µM (active),–,–,–,–
NC(=NCCCCCCN=C(N)/N=C(\N)Nc1ccc(Cl)cc1)/N=C(\N)Nc1ccc(Cl)cc1,inactive,43.4 µM (active) and 31.5 µM (active) and 24.4 µM (active),–,–,–,inactive,54.6 µM (active),inactive,–,–,inactive,44.1 µM (active) and 60.8 µM (active) and inactive,–,60.6 µM (active) and 43 µM (active) and inactive,inactive,–,35.3 µM (active) and 54.6 µM (active),inactive,–,–
N#CSc1ccc(N)c([N+](=O)[O-])c1,inactive,–,49.3 µM (active),–,inactive,–,inactive,–,–,–,inactive,–,69 µM (active),30.8 µM (active),inactive,12.3 µM (active),inactive,–,–,–
CC1(C)CCC(C)(C)c2cc(C(=O)Nc3ccc(C(=O)O)cc3)ccc21,inactive,–,inactive,inactive,inactive,–,inactive,inactive,inactive,inactive,inactive,–,–,–,inactive,–,–,–,inactive,–
O=C1Cc2cc(CCN3CCN(c4nsc5ccccc45)CC3)c(Cl)cc2N1,inactive,–,23.9 µM (active),–,–,inactive,inactive,inactive,–,inactive,inactive,inactive,–,–,inactive,–,–,inactive,–,–
CCCCN(CCCC)c1ccc(C(=O)c2ccccc2C(=O)O)c(O)c1,inactive,–,–,inactive,–,inactive,inactive,inactive,inactive,–,inactive,–,inactive,inactive,inactive,inactive,–,–,inactive,–
CCCCCCCCOc1ccccc1C(=O)Nc1ccc(C(=O)OCC[N+](C)(CC)CC)cc1,–,–,–,inactive,23.9 µM (active),inactive,26.8 µM (active),inactive,–,inactive,inactive,inactive,inactive,inactive,inactive,inactive,23.9 µM (active),inactive,–,23.9 µM (active)
S=c1[nH]c2ccccc2s1,–,inactive,–,inactive,–,inactive,–,inactive,inactive,–,–,inactive,–,48.6 µM (active),–,21.7 µM (active),–,inactive,–,–
COc1cccc2c1C(=O)c1c(O)c3c(c(O)c1C2=O)C[C@@](O)(C(=O)CO)C[C@@H]3O[C@H]1C[C@H](N)[C@H](O[C@@H]2CCCCO2)[C@H](C)O1,–,–,0.338 µM (active),inactive,inactive,inactive,23.9 µM (active),13.3 µM (active),–,inactive,11.9 µM (active),inactive,11.9 µM (active),11.9 µM (active),inactive,–,inactive,inactive,2.11 µM (active),1.69 µM (active)
CCOc1nc2cccc(C(=O)OC(C)OC(=O)OC3CCCCC3)c2n1Cc1ccc(-c2ccccc2-c2nn[nH]n2)cc1 (configuration not stated),–,–,9.76 µM (active),8.7 µM (active),34.6 µM (active),–,–,inactive,–,–,inactive,–,–,–,inactive,21.7 µM (active),–,–,–,43.6 µM (active)
CCCCCCCC(=O)[O-].CCCCCCCC(=O)[O-].[Zn+2],–,inactive,inactive,inactive,–,inactive,inactive,inactive,–,inactive,inactive,inactive,inactive,inactive,inactive,inactive,inactive,–,–,inactive
C=C(C)C(=O)OCC(O)COc1ccc(C(C)(C)c2ccc(OCC(O)COC(=O)C(=C)C)cc2)cc1 (configuration not stated),inactive,19.5 µM (active),–,11 µM (active),inactive,inactive,inactive,27.3 µM (active),–,21.7 µM (active),inactive,inactive,inactive,–,inactive,48.6 µM (active),inactive,–,–,–
O=Cc1cc(O)ccc1Br,inactive,–,–,inactive,inactive,–,inactive,inactive,–,inactive,–,inactive,–,inactive,inactive,inactive,inactive,–,–,–
O=C1CCCCCN1SSN1CCCCCC1=O,inactive,–,inactive,inactive,inactive,inactive,inactive,inactive,inactive,inactive,inactive,inactive,–,54.5 µM (active),–,–,inactive,–,–,–
Cc1cc(CCN2CCN(c3nsc4ccccc34)CC2)cc2c1NC(=O)CC2(C)C,inactive,54.9 µM (active),6.92 µM (active),21.9 µM (active),49 µM (active),inactive,inactive,34.4 µM (active),27.3 µM (active),13.7 µM (active),–,inactive,21.7 µM (active),19.3 µM (active),inactive,1.37 µM (active),–,–,8.63 µM (active),–
